The AC50 is the midpoint of the concentration-response curve, whichever way the signal moves.

Results filed as inconclusive are left out. Activity calls are given as the source filed them. Rule for the calls, unless noted: active = hit-call score of the fitted dose curve at least 0.9, where 1 is the maximum; inactive = score below 0.9.

The nature of assay [1]: CCTE_Shafer_MEA_dev_firing_rate_mean: CCTE's Neural Network Formation Assay for Mean Firing Rate, Shafer Lab (AID 2284031). Summed up:
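Steps: seed rat cortical cells (1.5 x 10^5/well) with laminin on PEI-coated MEA; dose day 0; record DIV 5/7/9/12, full media and compound exchange after DIV 5 and 9 recordings; compute well-mean firing rate AUC.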

A short description of assay [2]: CCTE_Shafer_MEA_dev_per_burst_spike_percent: CCTE's Neural Network Formation Assay for Percent of Spikes in a Burst, Shafer Lab (AID 2284032). Summed up: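 Value is trapezoidal AUC over recordings on days 5, 7, 9 and 12 of the well-mean fraction of spikes falling in single-electrode bursts; rat cortical cultures exposed continuously from plating, treatment renewed DIV 5 and 9, fitted downward against DMSO.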

Assay [3] in a line: CCTE_Shafer_MEA_dev_burst_rate: CCTE's Neural Network Formation Assay for Burst Rate, Shafer Lab (AID 2284042). In a few lines: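 Rat primary cortical cultures on PEI/laminin MEA; compound from plating, re-dosed at DIV 5, 9 media change. Single-electrode bursts/recording length, well mean of active electrodes; AUC over DIV 5–12 recordings; loss-of-signal vs DMSO.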
The nature of assay [4]: CCTE_Shafer_MEA_dev_per_burst_interspike_interval: CCTE's Neural Network Formation Assay for Burst Interspike Interval, Shafer Lab (AID 2284044). In a few lines:
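Readout is the average time between spikes inside single-electrode bursts, taken as a well mean across bursting electrodes. Cortical neurons from rat developed networks on MEA plates under continuous 12-day exposure; recordings on days 5, 7, 9 and 12 were integrated by trapezoidal AUC.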

Assay [5] can be described thus: CCTE_Shafer_MEA_dev_burst_duration_mean: CCTE's Neural Network Formation Assay for Mean Burst Duration, Shafer Lab (AID 2284045). In a few lines:
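Network-formation assay in primary rat cortical neurons; treatment spans twelve days of development. Mean burst duration per well is integrated by trapezoidal AUC and fitted in the loss-of-signal direction against DMSO baseline.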

A short description of assay [6]: CCTE_Shafer_MEA_dev_interburst_interval_mean: CCTE's Neural Network Formation Assay for Mean Interburst Interval, Shafer Lab (AID 2284046).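 Note: well-mean interburst interval of bursting electrodes as AUC over four recording days; curve fitted for decrease in interburst interval relative to DMSO.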 In a few lines: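 Rat cortical neurons, 1.5 x 10^5 cells/well, 48-well MEA; compound from day 0 through DIV 12, media and treatment renewed DIV 5/9. Recordings DIV 5, 7, 9, 12; well-mean interburst interval → trapezoidal AUC, loss direction vs DMSO.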

Assay [7] in a line: CCTE_Shafer_MEA_dev_inter_network_spike_interval_mean: CCTE's Neural Network Formation Assay for Mean Inter-network Spike Interval, Shafer Lab (AID 2284047). Summed up: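 Primary rat cortical neurons on PEI-coated 48-well MEAs (16 electrodes/well) were exposed from plating day 0 to DIV 12, with dosing renewed at DIV 5 and 9. Recordings at DIV 5, 7, 9, 12 were collapsed by trapezoidal AUC, loss-of-signal fit vs DMSO.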

The nature of assay [8]: CCTE_Shafer_MEA_dev_network_spike_number: CCTE's Neural Network Formation Assay for Number of Network Spikes, Shafer Lab (AID 2284048). In a few lines: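 Extracellular recordings from 16-electrode wells track network formation in rat cortical cultures under continuous treatment from plating. The endpoint is network spike number, expressed as AUC across DIV 5–12 relative to DMSO vehicle.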

Assay [9] can be described thus: CCTE_Shafer_MEA_dev_network_spike_peak: CCTE's Neural Network Formation Assay for Mean Number of Electrodes in Network Spike, Shafer Lab (AID 2284049). Summed up: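 Continuous 12-day exposure of rat cortical cultures, starting at plating, on MEA plates. Endpoint: electrodes participating in network-spike peaks, AUC across DIV 5–12, DMSO as negative control.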
A short description of assay [10]: CCTE_Shafer_MEA_dev_spike_duration_mean: CCTE's Neural Network Formation Assay for Mean Spike Duration, Shafer Lab (AID 2284051).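 Note: mean network spike duration pooled as area under curve over DIV 5 to 12 recordings.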 In a few lines: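 Rat cortical primary cultures, 48-well MEA (16 electrodes/well); compound from plating, renewed DIV 5, 9. Network spike duration (AxIS adaptive detector) recorded DIV 5/7/9/12, combined as trapezoidal AUC; loss direction vs DMSO.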

The nature of assay [11]: CCTE_Shafer_MEA_dev_network_spike_duration_std: CCTE's Neural Network Formation Assay for Standard Deviation of Network Spike Duration, Shafer Lab (AID 2284052).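 Note: area under curve of spike duration SD across recording days 5 to 12; hits are decreases in network spike duration SD versus DMSO vehicle.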 Summed up:
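Rat cortical cultures, 1.5 x 10^5 cells/well, exposed continuously from plating to DIV 12 with media/compound renewal at DIV 5, 9. Spontaneous activity recorded DIV 5/7/9/12, AxIS adaptive spike detector; AUC across days; negative direction vs DMSO.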

A short description of assay [12]: CCTE_Shafer_MEA_dev_per_network_spike_spike_number_mean: CCTE's Neural Network Formation Assay for Mean Number of Spikes in a Network Spike, Shafer Lab (AID 2284053). In a few lines:
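Rat cortical primary cultures on 48-well MEA; compound from day 0, re-dosed with full media change DIV 5, 9. Recorded DIV 5, 7, 9, 12; spikes in 0.05 s window at network-spike peak ÷ total network spikes; AUC; loss vs DMSO.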

The nature of assay [13]: CCTE_Shafer_MEA_dev_per_network_spike_spike_percent: CCTE's Neural Network Formation Assay for Percent of Spikes in a Network Spike, Shafer Lab (AID 2284054). In a few lines:
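Developing networks of rat cortical neurons are dosed at day 0 and recorded extracellularly four times up to day 12. The endpoint is the area under the curve of percent spikes in network spikes, fitted in the negative direction relative to DMSO.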

Assay [14] in a line: CCTE_Shafer_MEA_dev_LDH: CCTE's Lactate Dehydrogenase Assay for Cytotoxicity in the Neural Network Formation Assay, Shafer Lab (AID 2284068; active = hit-call score of the fitted dose curve at least 0.9, where 1 is the maximum;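 note: exposure for twelve days from plating with re-dosing on DIV 5 and 9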). Summed up: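 Rat cortical primary neurons, MEA culture; dosing day 0–12, full medium plus compound exchange DIV 5, 9. Read-out: LDH enzyme activity, spectrophotometric. DMSO = negative control/baseline; signal loss → cytotoxicity.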
A short description of assay [15]: CCTE_Shafer_MEA_dev_AB: CCTE's Alamar Blue Assay for Cytotoxicity in the Neural Network Formation Assay, Shafer Lab (AID 2284083; active = hit-call score of the fitted dose curve at least 0.9, where 1 is the maximum;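 note: resazurin reduction fluorescence as viability of cultured neurons; twelve days of exposure from plating with re-dosing on DIV 5 and 9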). Summed up:
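Rat cortical primary cultures, 1.5 x 10^5 cells/well on MEA; continuous compound exposure over 12 days of network development, re-dosed with full medium change DIV 5 and 9. Alamar Blue fluorescence; loss of signal = cytotoxicity vs DMSO baseline.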

Assay [16] in a line: CCTE_Shafer_MEA_dev_correlation_coefficient_mean: CCTE's Neural Network Formation Assay for Mean Correlation Coefficient, Shafer Lab (AID 2284093). Summed up:
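Rat cortical cultures, 1.5 x 10^5 cells/well, dosed from day 0 for 12 days. Spontaneous spikes recorded DIV 5/7/9/12; electrode-pair correlation coefficients averaged, AUC taken. Fit in loss direction vs DMSO.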

A short description of assay [17]: IUF_NPC1b_proliferation_BrdU_72hr: Leibniz Research Institute for Environmental Medicine (IUF) 72-hour Neural Progenitor Cell Bromodeoxyuridine (BrdU) Proliferation Assay (NPC1b) (AID 2284207). Summed up:
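Neural progenitor spheres of human fetal origin are treated for three days; BrdU added for the last 16 h is quantified by luminescence ELISA, with DMSO as baseline and EGF/FGF omission as positive control.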

Assay [18] is described as follows: IUF_NPC1_viability_72hr: Viability Assessment at 72 hours in the Leibniz Research Institute for Environmental Medicine (IUF) Neural Progenitor Cell Proliferation Assay (NPC1) (AID 2284209). In a few lines:
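Spheres of primary human neural progenitors were plated singly in proliferation medium and treated for 72 h. Mitochondrial reduction of resazurin was then measured by fluorescence and analysed against DMSO controls.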

Assay [19] can be described thus: CCTE_Mundy_HCI_Cortical_Synap_Neur_Matur_NeuriteSpotCountPerNeuriteLength: CCTE's Synaptogenesis and Neurite Maturation Assay in rat cortical cells for Neurite Spot Count per Neurite Length, Mundy Lab (AID 2284210). In a few lines: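 Neurite-associated synapse density (synaptophysin puncta per unit neurite length) is measured by fluorescence high-content imaging in rat cortical cultures treated from DIV 7 and fixed at DIV 12, with DMSO as negative control.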

The nature of assay [20]: CCTE_Mundy_HCI_Cortical_Synap_Neur_Matur_BPCount: CCTE's Synaptogenesis and Neurite Maturation Assay in rat cortical cells for Branch Point Count, Mundy Lab (AID 2284211). Summed up:
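HCI read-out of branch points from MAP2/synaptophysin/Hoechst immunofluorescence; rat cortical cultures, AraC DIV 5, dosing DIV 7, fixed DIV 12; fit in positive direction vs DMSO baseline.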

Assay [21] is described as follows: CCTE_Mundy_HCI_Cortical_NOG_NeuriteCount: CCTE's Neurite Outgrowth Assay in rat cortical cells for Neurite Count, Mundy Lab (AID 2284212).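 Note: cells fixed about two days after chemical exposure began.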 Summed up:
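Rat cortical primary cells; compound added 2 h post-plating, 1/10 dilution of working solution. Anti-betaIII-tubulin/AF488 ICC; ArrayScan neurite count vs DMSO.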

Regarding `F`, the outcome in assay [1], in [2], in assay [3], in assay [4], in [5] and in assay [6] was inactive. Further, the compound was called inactive in [7], in [8], in assay [9], in [10], in assay [11] and in assay [12]. The compound was called inactive in assay [13], in assay [14], in [15], in assay [16], in assay [19] and in [20]. Moreover, in assay [21], the compound was called inactive. In addition, the AC50 is 1040 µM (active) in assay [17] and 2640 µM (active) in assay [18].

Source of the values: PubChem BioAssay (EPA / NIEHS).
